Broadly, the residual activity is the signal under treatment as a percentage of the control signal.

In ChEMBL document CHEMBL2218924, “A broad activity screen in support of a chemogenomic map for kinase signalling research and drug discovery” (Biochem J, 2013) one finds residual activity data, which are given here for one compound.

Assay [1] deals with T1, Ephrin type-A receptor 3 (Homo sapiens) (UniProt P29320).
T1 sequence (whole entry): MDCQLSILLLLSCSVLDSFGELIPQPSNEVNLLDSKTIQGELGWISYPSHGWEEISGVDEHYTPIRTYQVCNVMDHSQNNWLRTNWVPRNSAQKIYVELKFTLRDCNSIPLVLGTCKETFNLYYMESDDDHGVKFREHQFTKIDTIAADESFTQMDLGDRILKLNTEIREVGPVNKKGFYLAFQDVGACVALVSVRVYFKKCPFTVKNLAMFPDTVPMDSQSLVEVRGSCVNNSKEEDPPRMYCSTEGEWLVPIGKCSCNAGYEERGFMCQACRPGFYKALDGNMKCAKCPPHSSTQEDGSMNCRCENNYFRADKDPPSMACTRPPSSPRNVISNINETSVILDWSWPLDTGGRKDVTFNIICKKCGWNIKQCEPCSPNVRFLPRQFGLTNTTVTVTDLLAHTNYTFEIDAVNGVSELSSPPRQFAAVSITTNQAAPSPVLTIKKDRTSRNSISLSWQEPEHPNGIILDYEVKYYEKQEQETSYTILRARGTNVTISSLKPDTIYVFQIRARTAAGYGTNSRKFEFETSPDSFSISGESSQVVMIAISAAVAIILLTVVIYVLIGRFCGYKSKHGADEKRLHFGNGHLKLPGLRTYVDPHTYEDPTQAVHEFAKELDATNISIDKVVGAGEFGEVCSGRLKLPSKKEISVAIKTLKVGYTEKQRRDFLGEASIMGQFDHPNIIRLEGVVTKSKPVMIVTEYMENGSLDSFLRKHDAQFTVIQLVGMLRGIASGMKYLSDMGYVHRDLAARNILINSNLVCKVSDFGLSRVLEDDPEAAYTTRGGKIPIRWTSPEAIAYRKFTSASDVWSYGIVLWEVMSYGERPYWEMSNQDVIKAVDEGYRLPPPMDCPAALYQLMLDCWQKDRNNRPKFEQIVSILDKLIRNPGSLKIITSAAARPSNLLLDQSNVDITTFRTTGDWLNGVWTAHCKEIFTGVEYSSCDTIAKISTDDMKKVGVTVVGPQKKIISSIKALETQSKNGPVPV
The conditions noted are these: at 10 µM.

Assay [2] concerns the target Ephrin type-A receptor 4 (Homo sapiens) (UniProt P54764). The following applies: at 1 µM.
Assay [3] shares this target. The conditions noted are these: at 10 µM.
Assay [4] has as its target Ephrin type-A receptor 5 (Homo sapiens) (UniProt P54756). The conditions noted are these: at 1 µM.
For assay [5] the target is unchanged. The following applies: at 10 µM.
Assay [6] has as its target Ephrin type-A receptor 7 (Homo sapiens) (UniProt Q15375). The following applies: at 1 µM.
Assay [7] shares this target. The following applies: at 10 µM.
Assay [8] concerns the target T2, Ephrin type-A receptor 8 (Homo sapiens) (UniProt P29322).
T2 sequence (whole entry): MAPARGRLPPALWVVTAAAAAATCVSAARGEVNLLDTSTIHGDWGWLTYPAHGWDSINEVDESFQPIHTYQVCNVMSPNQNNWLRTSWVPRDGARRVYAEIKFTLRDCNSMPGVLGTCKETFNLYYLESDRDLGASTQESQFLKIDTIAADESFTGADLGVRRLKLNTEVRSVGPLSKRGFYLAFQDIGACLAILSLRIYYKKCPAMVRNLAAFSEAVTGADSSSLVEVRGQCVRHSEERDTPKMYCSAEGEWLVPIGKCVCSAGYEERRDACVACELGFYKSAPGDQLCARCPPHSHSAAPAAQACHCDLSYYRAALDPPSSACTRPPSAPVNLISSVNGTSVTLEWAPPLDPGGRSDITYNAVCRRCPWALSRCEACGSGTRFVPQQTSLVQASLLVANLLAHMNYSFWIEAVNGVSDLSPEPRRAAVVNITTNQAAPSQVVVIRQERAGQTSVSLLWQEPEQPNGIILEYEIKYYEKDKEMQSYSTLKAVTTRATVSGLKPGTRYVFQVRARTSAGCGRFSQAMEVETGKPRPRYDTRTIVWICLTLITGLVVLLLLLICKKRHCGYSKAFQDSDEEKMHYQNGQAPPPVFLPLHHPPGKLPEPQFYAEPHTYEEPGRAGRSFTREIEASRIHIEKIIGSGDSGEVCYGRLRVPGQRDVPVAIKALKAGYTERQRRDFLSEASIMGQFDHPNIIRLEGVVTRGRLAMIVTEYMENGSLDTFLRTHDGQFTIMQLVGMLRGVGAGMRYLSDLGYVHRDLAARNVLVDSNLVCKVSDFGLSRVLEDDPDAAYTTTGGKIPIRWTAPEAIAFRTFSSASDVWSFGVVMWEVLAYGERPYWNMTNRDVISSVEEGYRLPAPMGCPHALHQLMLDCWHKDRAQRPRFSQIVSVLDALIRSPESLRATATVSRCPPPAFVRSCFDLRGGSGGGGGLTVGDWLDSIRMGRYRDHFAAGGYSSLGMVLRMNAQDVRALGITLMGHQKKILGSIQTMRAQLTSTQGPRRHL
The following applies: at 1 µM.

Assay [9] deals with T2, Ephrin type-A receptor 8 (Homo sapiens). The conditions noted are these: at 10 µM.
The target of assay [10] is T3, Ephrin type-B receptor 1 (Homo sapiens) (UniProt P54762).
T3 sequence (whole entry): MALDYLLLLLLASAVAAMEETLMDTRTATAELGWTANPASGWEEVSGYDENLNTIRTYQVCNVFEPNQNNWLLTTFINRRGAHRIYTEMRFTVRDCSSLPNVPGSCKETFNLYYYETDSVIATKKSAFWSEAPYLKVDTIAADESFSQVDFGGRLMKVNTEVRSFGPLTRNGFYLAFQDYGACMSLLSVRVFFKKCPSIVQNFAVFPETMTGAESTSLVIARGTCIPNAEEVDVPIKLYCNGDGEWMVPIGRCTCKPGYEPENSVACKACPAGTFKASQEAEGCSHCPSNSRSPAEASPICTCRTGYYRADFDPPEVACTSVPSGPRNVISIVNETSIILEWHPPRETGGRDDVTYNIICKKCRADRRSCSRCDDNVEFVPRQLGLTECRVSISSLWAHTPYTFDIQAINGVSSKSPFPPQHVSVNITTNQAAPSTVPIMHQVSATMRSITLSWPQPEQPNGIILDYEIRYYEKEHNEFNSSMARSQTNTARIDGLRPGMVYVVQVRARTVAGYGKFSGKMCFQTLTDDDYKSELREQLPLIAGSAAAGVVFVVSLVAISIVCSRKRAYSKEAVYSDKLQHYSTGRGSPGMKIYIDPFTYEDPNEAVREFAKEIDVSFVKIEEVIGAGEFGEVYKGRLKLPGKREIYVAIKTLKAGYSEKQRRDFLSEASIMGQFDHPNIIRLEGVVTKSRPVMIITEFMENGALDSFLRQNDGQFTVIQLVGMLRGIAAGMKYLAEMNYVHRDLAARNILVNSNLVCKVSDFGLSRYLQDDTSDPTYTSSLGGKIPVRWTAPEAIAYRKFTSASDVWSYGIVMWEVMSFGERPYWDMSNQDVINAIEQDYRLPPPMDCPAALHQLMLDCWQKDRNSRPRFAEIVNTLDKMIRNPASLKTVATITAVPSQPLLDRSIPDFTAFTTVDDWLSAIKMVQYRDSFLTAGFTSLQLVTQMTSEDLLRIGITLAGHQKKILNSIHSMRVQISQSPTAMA
The following applies: at 1 µM.

Ephrin type-A receptor 7 (Homo sapiens), sequence (Q15375 28-998 limits assumed): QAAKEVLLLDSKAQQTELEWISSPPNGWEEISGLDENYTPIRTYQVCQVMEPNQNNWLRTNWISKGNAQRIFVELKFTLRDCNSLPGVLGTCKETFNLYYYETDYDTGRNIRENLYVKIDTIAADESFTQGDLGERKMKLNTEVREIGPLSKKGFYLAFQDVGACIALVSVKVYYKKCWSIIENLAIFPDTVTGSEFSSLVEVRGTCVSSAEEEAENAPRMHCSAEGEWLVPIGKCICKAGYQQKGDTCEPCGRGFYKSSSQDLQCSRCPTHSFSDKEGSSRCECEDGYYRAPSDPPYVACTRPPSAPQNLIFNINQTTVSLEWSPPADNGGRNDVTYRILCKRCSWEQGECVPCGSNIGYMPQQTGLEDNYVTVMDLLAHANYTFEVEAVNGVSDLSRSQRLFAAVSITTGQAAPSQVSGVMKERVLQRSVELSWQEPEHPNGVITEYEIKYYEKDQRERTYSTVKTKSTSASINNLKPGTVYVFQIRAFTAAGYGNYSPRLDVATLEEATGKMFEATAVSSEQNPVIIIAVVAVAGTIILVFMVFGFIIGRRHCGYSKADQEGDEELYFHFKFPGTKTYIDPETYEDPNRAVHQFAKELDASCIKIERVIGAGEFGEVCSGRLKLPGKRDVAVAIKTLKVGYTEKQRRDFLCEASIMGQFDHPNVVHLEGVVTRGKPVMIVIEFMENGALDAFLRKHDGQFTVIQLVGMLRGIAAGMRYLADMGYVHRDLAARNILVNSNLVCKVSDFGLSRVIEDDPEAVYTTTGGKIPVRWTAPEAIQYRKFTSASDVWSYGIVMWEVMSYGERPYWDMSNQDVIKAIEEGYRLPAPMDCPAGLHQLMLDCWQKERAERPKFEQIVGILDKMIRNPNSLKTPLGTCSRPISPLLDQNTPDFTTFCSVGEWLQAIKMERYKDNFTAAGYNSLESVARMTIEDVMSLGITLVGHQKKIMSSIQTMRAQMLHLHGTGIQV
Ephrin type-A receptor 5 (Homo sapiens), sequence (P54756 whole entry): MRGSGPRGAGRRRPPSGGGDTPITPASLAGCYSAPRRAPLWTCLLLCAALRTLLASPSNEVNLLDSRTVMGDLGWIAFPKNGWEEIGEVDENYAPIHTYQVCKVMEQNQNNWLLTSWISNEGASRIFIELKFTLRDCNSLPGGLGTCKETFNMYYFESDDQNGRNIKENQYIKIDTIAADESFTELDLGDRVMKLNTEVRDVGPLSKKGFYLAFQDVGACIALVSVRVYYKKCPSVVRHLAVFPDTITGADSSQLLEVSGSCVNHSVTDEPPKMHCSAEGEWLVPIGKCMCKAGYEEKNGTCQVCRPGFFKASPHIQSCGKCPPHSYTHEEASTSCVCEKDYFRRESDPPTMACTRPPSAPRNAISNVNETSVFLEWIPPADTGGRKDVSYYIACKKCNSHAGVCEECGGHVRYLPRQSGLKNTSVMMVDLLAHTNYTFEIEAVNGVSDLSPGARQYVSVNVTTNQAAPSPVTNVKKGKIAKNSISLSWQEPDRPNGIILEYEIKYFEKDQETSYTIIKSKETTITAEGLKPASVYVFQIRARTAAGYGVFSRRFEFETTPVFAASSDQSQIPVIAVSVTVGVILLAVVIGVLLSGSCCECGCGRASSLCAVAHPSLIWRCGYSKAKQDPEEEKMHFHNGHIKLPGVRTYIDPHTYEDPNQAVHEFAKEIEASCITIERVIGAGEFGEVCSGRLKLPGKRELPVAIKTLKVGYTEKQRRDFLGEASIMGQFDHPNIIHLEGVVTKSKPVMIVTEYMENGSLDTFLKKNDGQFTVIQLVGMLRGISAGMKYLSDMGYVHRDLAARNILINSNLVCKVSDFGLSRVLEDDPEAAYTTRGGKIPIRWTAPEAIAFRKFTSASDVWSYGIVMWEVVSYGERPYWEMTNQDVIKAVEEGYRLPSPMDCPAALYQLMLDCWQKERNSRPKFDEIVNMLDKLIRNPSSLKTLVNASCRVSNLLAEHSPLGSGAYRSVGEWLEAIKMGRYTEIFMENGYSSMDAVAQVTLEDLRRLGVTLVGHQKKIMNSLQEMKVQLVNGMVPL
Ephrin type-A receptor 4 (Homo sapiens), sequence (P54764 whole entry): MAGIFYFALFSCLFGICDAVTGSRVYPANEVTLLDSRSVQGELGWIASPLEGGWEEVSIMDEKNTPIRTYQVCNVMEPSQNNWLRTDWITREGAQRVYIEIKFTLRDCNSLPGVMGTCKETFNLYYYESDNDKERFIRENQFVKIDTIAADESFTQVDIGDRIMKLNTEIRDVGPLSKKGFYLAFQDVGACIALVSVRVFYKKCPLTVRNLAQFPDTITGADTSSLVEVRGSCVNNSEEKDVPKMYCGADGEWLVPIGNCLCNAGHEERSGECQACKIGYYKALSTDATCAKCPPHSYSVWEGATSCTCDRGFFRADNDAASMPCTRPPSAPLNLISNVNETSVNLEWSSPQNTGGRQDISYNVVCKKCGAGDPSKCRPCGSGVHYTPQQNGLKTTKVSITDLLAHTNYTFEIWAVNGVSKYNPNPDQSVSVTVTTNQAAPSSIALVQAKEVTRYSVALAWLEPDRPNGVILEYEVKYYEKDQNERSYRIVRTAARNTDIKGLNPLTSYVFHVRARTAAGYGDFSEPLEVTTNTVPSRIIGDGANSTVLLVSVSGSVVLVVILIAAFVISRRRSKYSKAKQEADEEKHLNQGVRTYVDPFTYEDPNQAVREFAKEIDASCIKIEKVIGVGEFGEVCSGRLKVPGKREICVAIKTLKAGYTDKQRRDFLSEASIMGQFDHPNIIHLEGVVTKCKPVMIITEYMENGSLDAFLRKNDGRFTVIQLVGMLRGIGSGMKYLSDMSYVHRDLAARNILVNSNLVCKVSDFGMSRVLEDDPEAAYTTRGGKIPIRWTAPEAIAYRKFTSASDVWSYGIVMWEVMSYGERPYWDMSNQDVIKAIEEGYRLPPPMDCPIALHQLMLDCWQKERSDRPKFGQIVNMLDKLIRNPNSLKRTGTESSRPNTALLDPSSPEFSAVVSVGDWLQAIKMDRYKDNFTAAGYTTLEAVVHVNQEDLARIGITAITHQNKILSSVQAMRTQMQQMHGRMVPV

In the case of `COc1ccc(S(=O)(=O)N(CCO)c2ccccc2CN(C)C/C=C/c2ccc(Cl)cc2)cc1`, the residual activity came to 83% in assay [1]; 103% in [2]; 97% in assay [3]; 124% in assay [4]; 112% in [5]; 96% in [6]. The residual activity in [7] amounted to 96%; in assay [8], 98%; in assay [9] it was 88%; in assay [10] it was 103%.
